Test results published in PubChem BioAssay AID1159580 (chemical genetic matrix, 2015).
The campaign covered roughly 5,500 compounds. About 2,000 (36%) were called active. Another 18% or so got no clear call; they are omitted. No stated cut-off is given here; in the data, active means normalized growth mostly below about 0.91 (no sharp cut-off); inconclusive means no clear call, values can overlap the other calls; inactive means mostly above about 0.92. The list shows a part of the results.

Experiment: chemical genetic growth profiling, strain panel (AID 1159580);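 further: tested at 20 µM; growth read once vehicle control cultures reached saturation at 30 °C; 1 = growth at the plate median or of vehicle wells; lower values mean less growth of the strain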
Details: growth OD

Measured: normalized growth

CC(=O)O[C@@H]1C=C[C@@]2(C)C(C[C@@H](OC(C)=O)[C@@]3(C)C4=CC(=O)O[C@@H](c5ccoc5)[C@]4(C)CCC23)C1(C)C (some centres not stated)
active: S. cerevisiae deletion strains, locus YKL009W, strain mrt4, hits give low values 0.364 | S. cerevisiae deletion strains, locus YKL068W, hits give low values 0.0545 | S. cerevisiae deletion strains, locus YKL085W, strain MDH1 (second series), hits give low values 0.0525 | S. cerevisiae deletion strains, locus YKL085W, strain MDH1, hits give low values 0.0525 | S. cerevisiae deletion strains, locus YKR001C, strain vps1, hits give low values 0.0622 | S. cerevisiae deletion strains, locus YLR102C, strain apc9, hits give low values 0.0602 | S. cerevisiae deletion strains, locus YLR268W, strain sec22, hits give low values 0.0676 | S. cerevisiae deletion strains, locus YLR371W, strain rom2, hits give low values 0.0619 | S. cerevisiae deletion strains, locus YLR418C, strain cdc73, hits give low values 0.0929 | S. cerevisiae deletion strains, locus YML032C, strain rad52, hits give low values 0.15 | S. cerevisiae deletion strains, locus YML124C, strain tub3, hits give low values 0.0589 | S. cerevisiae deletion strains, locus YMR078C, strain ctf18, hits give low values 0.072 | S. cerevisiae deletion strains, locus YMR223W, strain ubp8, hits give low values 0.0665 | S. cerevisiae deletion strains, locus YNL250W, strain rad50, hits give low values 0.065 | S. cerevisiae deletion strains, locus YNL271C, strain bni1, hits give low values 0.0603 | S. cerevisiae deletion strains, locus YNL298W, strain CLA4, hits give low values 0.0602 | S. cerevisiae deletion strains, locus YNL307C, strain MCK1, hits give low values 0.069 | S. cerevisiae deletion strains, locus YNR052C, strain pop2, hits give low values 0.112 | S. cerevisiae deletion strains, locus YOL147C, strain pex11, hits give low values 0.0888 | S. cerevisiae deletion strains, locus YOR136W, strain idh2, hits give low values 0.0732 | S. cerevisiae deletion strains, locus YOR144C, strain elg1, hits give low values 0.131 | S. cerevisiae deletion strains, locus YOR184W, strain ser1, hits give low values 0.0712 | S. cerevisiae deletion strains, locus YOR316C, strain cot1, hits give low values 0.0594 | S. cerevisiae deletion strains, locus YPR119W, strain clb2, hits give low values 0.0629 | S. cerevisiae deletion strains, locus YPR141C, strain kar3, hits give low values 0.0773 | S. cerevisiae deletion strains, locus YPR163C, strain tif3, hits give low values 0.0691 | S. cerevisiae deletion strains, locus YPR167C, strain met16, hits give low values 0.0608 | S. cerevisiae deletion strains, strain wtn01, hits give low values 0.0601
inactive: S. cerevisiae deletion strains, locus YJR066W, strain TOR1, hits give low values 0.928 | S. cerevisiae deletion strains, locus YJR075W, strain HOC1, hits give low values 1.03 | S. cerevisiae deletion strains, locus YKL160W, strain elf1, hits give low values 0.988 | S. cerevisiae deletion strains, locus YKL190W, strain CNB1, hits give low values 1.01 | S. cerevisiae deletion strains, locus YKR026C, strain gcn3, hits give low values 1.01 | S. cerevisiae deletion strains, locus YKR091W, strain srl3, hits give low values 0.982 | S. cerevisiae deletion strains, locus YLL001W, strain dnm1, hits give low values 1.02 | S. cerevisiae deletion strains, locus YLL026W, hits give low values 1.01 | S. cerevisiae deletion strains, locus YLL041C, strain sdh2, hits give low values 0.999 | S. cerevisiae deletion strains, locus YLR027C, strain aat2, hits give low values 1 | S. cerevisiae deletion strains, locus YLR039C, strain RIC1, hits give low values 0.982 | S. cerevisiae deletion strains, locus YLR058C, strain SHM2, hits give low values 1.01 | S. cerevisiae deletion strains, locus YLR113W, strain HOG1, hits give low values 1.01 | S. cerevisiae deletion strains, locus YLR221C, strain rsa3, hits give low values 1.05 | S. cerevisiae deletion strains, locus YLR258W, strain gsy2, hits give low values 0.999 | S. cerevisiae deletion strains, locus YLR262C, strain YPT6 (second series), hits give low values 0.96 | S. cerevisiae deletion strains, locus YLR262C, strain YPT6, hits give low values 0.986 | S. cerevisiae deletion strains, locus YLR320W, strain mms22, hits give low values 1.02 | S. cerevisiae deletion strains, locus YLR330W, strain CHS5, hits give low values 1.01 | S. cerevisiae deletion strains, locus YLR342W, strain FKS1 (second series), hits give low values 1.03 | S. cerevisiae deletion strains, locus YLR342W, strain FKS1, hits give low values 0.994 | S. cerevisiae deletion strains, locus YLR357W, strain rsc2, hits give low values 1.03 | S. cerevisiae deletion strains, locus YLR370C, strain arc18, hits give low values 0.983 | S. cerevisiae deletion strains, locus YLR384C, strain iki3, hits give low values 0.983 | S. cerevisiae deletion strains, locus YML016C, strain PPZ1, hits give low values 1.02 | S. cerevisiae deletion strains, locus YML120C, strain ndi1, hits give low values 0.994 | S. cerevisiae deletion strains, locus YMR058W, strain fet3, hits give low values 0.984 | S. cerevisiae deletion strains, locus YMR125W, strain sto1, hits give low values 0.997 | S. cerevisiae deletion strains, locus YMR129W, hits give low values 0.999 | S. cerevisiae deletion strains, locus YMR205C, strain PFK2, hits give low values 1 | S. cerevisiae deletion strains, locus YMR231W, strain pep5, hits give low values 0.991 | S. cerevisiae deletion strains, locus YMR263W, strain SAP30, hits give low values 1 | S. cerevisiae deletion strains, locus YMR307W, strain GAS1, hits give low values 1.06 | S. cerevisiae deletion strains, locus YNL067W, strain RPL9B, hits give low values 1 | S. cerevisiae deletion strains, locus YNL071W, strain lat1, hits give low values 0.992 | S. cerevisiae deletion strains, locus YNL128W, strain TEP1, hits give low values 1 | S. cerevisiae deletion strains, locus YNL153C, strain GIM3, hits give low values 0.998 | S. cerevisiae deletion strains, locus YNL183C, strain NPR1, hits give low values 0.956 | S. cerevisiae deletion strains, locus YNL209W, strain ssb2, hits give low values 0.985 | S. cerevisiae deletion strains, locus YNL233W, strain BNI4, hits give low values 1 | S. cerevisiae deletion strains, locus YNL248C, strain rpa49, hits give low values 0.961 | S. cerevisiae deletion strains, locus YNL322C, strain KRE1 (second series), hits give low values 0.985 | S. cerevisiae deletion strains, locus YNL322C, strain KRE1, hits give low values 1.02 | S. cerevisiae deletion strains, locus YNR049C, strain mso1, hits give low values 0.975 | S. cerevisiae deletion strains, locus YOL006C, strain TOP1, hits give low values 0.901 | S. cerevisiae deletion strains, locus YOR001W, strain rrp6, hits give low values 1.01 | S. cerevisiae deletion strains, locus YOR061W, strain CKA2, hits give low values 1.01 | S. cerevisiae deletion strains, locus YOR069W, strain VPS5, hits give low values 1.01 | S. cerevisiae deletion strains, locus YOR070C, strain gyp1, hits give low values 0.991 | S. cerevisiae deletion strains, locus YOR080W, strain dia2, hits give low values 0.984 | S. cerevisiae deletion strains, locus YOR083W, strain WHI5, hits give low values 1 | S. cerevisiae deletion strains, locus YOR106W, strain vam3, hits give low values 0.997 | S. cerevisiae deletion strains, locus YOR231W, strain MKK1, hits give low values 0.985 | S. cerevisiae deletion strains, locus YOR265W, strain rbl2, hits give low values 0.985 | S. cerevisiae deletion strains, locus YOR270C, strain vph1, hits give low values 0.885 | S. cerevisiae deletion strains, locus YOR290C, strain snf2, hits give low values 0.956 | S. cerevisiae deletion strains, locus YPL051W, strain arl3, hits give low values 0.996 | S. cerevisiae deletion strains, locus YPL055C, strain LGE1, hits give low values 0.968 | S. cerevisiae deletion strains, locus YPL078C, strain atp4, hits give low values 0.982 | S. cerevisiae deletion strains, locus YPL106C, strain sse1, hits give low values 0.975 | S. cerevisiae deletion strains, locus YPL240C, strain hsp82, hits give low values 0.993 | S. cerevisiae deletion strains, locus YPL241C, strain CIN2, hits give low values 1.01 | S. cerevisiae deletion strains, locus YPL256C, strain CLN2, hits give low values 0.948 | S. cerevisiae strains, strain wild type, hits give low values 1.02
